Test results: PubChem BioAssay (Tox21)
Values joined by “and” are separate entries in the source; they are usually repeats but may differ in a detail not shown here. Identical values can stand only once. Records with an inconclusive call do not appear. Entries that show only a call come without a potency. The source holds several records for some structures; these can differ, active in one and inactive in another. Active and inactive are the calls of the source. Unless noted, calls come from the whole dose curve; as a rule, active = well fitted curve in the direction sought with a large enough effect in the repeat runs; inconclusive = weak or mixed curves; inactive = no such curve, though single readings can be large; an effect the other way counts as inactive or inconclusive.

Key:
[1] = qHTS assay to identify small molecule agonists of the estrogen receptor alpha (ER-alpha) signaling pathway in the presence of an antagonist - cell viability counter screen (AID 1259386);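 note: cells exposed to compounds for 22 h at 37 °C before the viability read; nearly all actives have a fitted effect of over 30% in size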; note: potency is the fitted concentration of half-maximal effect
Method in brief: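 Cells are starved of estrogens for 5 days in charcoal-stripped serum, seeded for 24hr and co-treated with ICI-182,780 (10.0nM final) and test compounds. After 22hr at 37C, viability is read as CellTiter-Fluor fluorescence.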

[2] = molecular target: Progesterone receptor (Homo sapiens) (UniProt P06401); test: qHTS assay to identify small molecule agonists of the progesterone receptor (PR) signaling pathway (AID 1346784; calls by dose curve; note: nearly all actives have a fitted effect of over 30% in size; note: potency is the fitted concentration of half-maximal effect)
Method in brief: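 PR-UAS-bla HEK 293T cells (beta-lactamase reporter under UAS) in 2% charcoal-stripped FBS, dosed with 23 nL compound after 6 hr, incubated 16hr at 37C. LiveBLAzer B/G FRET substrate added, fluorescence read after 2 hours.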

[3] = molecular target: Progesterone receptor (Homo sapiens) (UniProt P06401); test: qHTS assay to identify small molecule antagonists of the progesterone receptor (PR) signaling pathway (AID 1346795; active = well fitted inhibition curve with a large enough effect in the signal ratio in the repeat runs, not every such curve was filed as active; the % refers to the signal ratio; note: potency is the fitted concentration of half-maximal effect)
Method in brief: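 PR-UAS-bla HEK293T cells with beta-lactamase reporter under UAS control, in 2% charcoal-stripped FBS, treated with compounds plus 1 nM promegestone (R5020, final) for 16 hr at 37C. Read-out: FRET beta-lactamase substrate fluorescence after 2 hr at room temperature.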

[4] = qHTS assay to identify small molecule agonists of the progesterone receptor (PR) signaling pathway - cell viability counter screen (AID 1346799; calls by dose curve; note: nearly all actives have a fitted effect of over 45% in size; note: potency is the fitted concentration of half-maximal effect)
Method in brief: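 Counter screen in the PR-UAS-bla HEK293T wells (2% charcoal-stripped FBS, 16 h compound exposure at 37 C) after the bla read. CellTiter-Glo added, 30 min at room temperature, luminescence read as cell viability.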

[5] = qHTS assay to identify small molecule agonists of the TGF-beta/Smad signaling pathway (AID 1346859; active = well fitted activation curve with a large enough effect in the signal ratio in the repeat runs, not every such curve was filed as active; the % refers to the signal ratio; note: series mostly up to about 77 µM)
Method in brief: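 SBE-bla HEK293T cells plated overnight, then compound exposure for 5 h at 37 C. Beta-lactamase reporter read with LiveBLAzer B/G FRET substrate after 2 h at room temperature, fluorescence at 405 nm excitation, 460/530 nm emission.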

[6] = qHTS assay to identify small molecule antagonists of the progesterone receptor (PR) signaling pathway - cell viability counter screen (AID 1346798); note: nearly all actives have a fitted effect of over 50% in size; note: potency is the fitted concentration of half-maximal effect
Method in brief: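 PR-UAS-bla HEK293T cells, 3,000/well in 2% charcoal-stripped FBS medium, dosed with compounds plus R5020 agonist and incubated 16 h at 37C. Viability then measured in the same wells by CellTiter-Glo luminescence after 30 min at RT.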

[7] = qHTS assay to identify small molecule antagonists of the TGF-beta/Smad signaling pathway - cell viability counter screen (AID 1346824); note: nearly all actives have a fitted effect of over 50% in size; note: potency is the fitted concentration of half-maximal effect
Method in brief: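 SBE-bla HEK 293T cells, incubated overnight, then compound plus 0.25 ng/mL TGF-beta1 (stock added) for 5 hr at 37 C. Viability was read in the same wells by CellTiter-Glo luminescence after 30 min at room temperature.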

[8] = qHTS assay to identify small molecule agonists of the TGF-beta/Smad signaling pathway - cell viability counter screen (AID 1346829); note: nearly all actives have a fitted effect of over 45% in size; note: potency is the fitted concentration of half-maximal effect
Method in brief: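 After overnight seating at 37 C and 5% CO2, reporter cells got compounds for 5 hr and FRET substrate for 2 hr; cell viability then came from CellTiter-Glo luminescence.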

[9] = molecular target: Thyrotropin-releasing hormone receptor (Homo sapiens) (UniProt P34981); test: qHTS assay to identify small molecule antagonists of the thyrotropin-releasing hormone receptor (TRHR) signaling pathway (AID 1346877; active = well fitted inhibition curve with a large enough effect in the repeat runs, not every such curve was filed as active; note: potency is the fitted concentration of half-maximal effect)
Method in brief: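 Cells (TRHR-HEK293) are plated and kept 18 h at 37 °C/5% CO2. A calcium-sensitive dye is added for 2 h, compound follows for 5 min at room temperature, and TRH is then given at 1 nM final.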

[10] = molecular target: Thyrotropin-releasing hormone receptor (Homo sapiens) (UniProt P34981); test: qHTS assay to identify small molecule agonists of the thyrotropin-releasing hormone receptor (TRHR) signaling pathway (AID 1346891; calls by dose curve; note: potency is the fitted concentration of half-maximal effect; for activation: series mostly up to about 58 µM)
Method in brief: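 HEK293 cells expressing TRHR plated 18 h at 37 C/5% CO2, calcium dye-loaded 2 h at 37 C, then compound added (agonist mode); kinetic calcium fluorescence read 3 min at 1 s intervals; 15 concentrations in triplicate.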

Chain of Progesterone receptor (Homo sapiens) (P06401 whole entry, looked up): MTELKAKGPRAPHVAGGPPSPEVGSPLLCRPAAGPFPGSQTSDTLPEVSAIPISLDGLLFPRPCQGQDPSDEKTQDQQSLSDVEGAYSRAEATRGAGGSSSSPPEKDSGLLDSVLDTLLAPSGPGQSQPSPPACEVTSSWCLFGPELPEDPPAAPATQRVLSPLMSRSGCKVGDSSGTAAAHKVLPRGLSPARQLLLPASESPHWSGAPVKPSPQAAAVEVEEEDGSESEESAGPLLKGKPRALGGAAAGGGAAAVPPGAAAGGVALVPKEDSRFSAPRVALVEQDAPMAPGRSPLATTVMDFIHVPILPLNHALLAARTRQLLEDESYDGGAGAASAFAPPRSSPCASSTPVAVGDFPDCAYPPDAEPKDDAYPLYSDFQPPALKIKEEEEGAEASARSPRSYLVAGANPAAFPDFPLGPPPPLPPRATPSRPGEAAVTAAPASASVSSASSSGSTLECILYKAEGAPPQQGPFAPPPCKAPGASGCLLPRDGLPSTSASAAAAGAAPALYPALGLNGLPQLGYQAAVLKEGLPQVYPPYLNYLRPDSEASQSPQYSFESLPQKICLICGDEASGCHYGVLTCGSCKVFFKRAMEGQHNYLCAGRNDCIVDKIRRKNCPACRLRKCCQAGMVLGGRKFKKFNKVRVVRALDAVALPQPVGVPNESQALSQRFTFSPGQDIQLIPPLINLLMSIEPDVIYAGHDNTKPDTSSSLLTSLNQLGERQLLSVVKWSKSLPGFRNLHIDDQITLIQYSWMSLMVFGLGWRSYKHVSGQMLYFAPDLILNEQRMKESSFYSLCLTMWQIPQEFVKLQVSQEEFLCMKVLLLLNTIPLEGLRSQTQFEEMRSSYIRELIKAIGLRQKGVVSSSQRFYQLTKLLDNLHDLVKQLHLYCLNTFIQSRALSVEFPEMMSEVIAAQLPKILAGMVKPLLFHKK
Chain of Thyrotropin-releasing hormone receptor (Homo sapiens) (P34981 whole entry, looked up): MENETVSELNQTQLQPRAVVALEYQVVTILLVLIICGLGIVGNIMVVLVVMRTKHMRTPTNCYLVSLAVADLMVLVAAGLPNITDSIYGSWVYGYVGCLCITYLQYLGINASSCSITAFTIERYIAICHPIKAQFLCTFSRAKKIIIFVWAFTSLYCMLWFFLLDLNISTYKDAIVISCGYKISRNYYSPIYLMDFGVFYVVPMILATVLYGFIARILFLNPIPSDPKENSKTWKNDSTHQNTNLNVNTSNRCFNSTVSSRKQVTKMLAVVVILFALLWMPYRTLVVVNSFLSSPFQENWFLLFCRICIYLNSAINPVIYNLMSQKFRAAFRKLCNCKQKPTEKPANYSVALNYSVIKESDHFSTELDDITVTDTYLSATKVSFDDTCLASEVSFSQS

SMILES | Potency [1] | Potency [2] | Potency [3] | Potency [4] | outcome [5] | Potency [6] | Potency [7] | Potency [8] | Potency [9] | Potency [10]
CCCCCCCCCCCCCCn1cc[n+](C)c1 | 15.4 µM (active) and 24.1 µM (active) | inactive | inactive | 30.7 µM (active) and 42.8 µM (active) and inactive | inactive | – | – | – | – | –
CCCCN(CCCC)C(=S)S | inactive | inactive | – | inactive | inactive | inactive | inactive | inactive | – | –
CC(=O)[O-].CC(=O)[O-].O.O.[Zn+2] | inactive | inactive | – | inactive | inactive | inactive | inactive | inactive | – | –
CN1C2CCC(C)(C)C1CC(OC(=O)C(O)(c1cccs1)c1cccs1)C2 (stereo unspecified) | inactive | inactive | inactive | – | inactive | inactive | inactive | – | inactive | inactive
C[C@@H]1CC2=CC(=O)CC[C@@H]2[C@H]2CC[C@@]3(C)[C@@H](CC[C@]3(C)O)[C@@H]21 | inactive | 0.0017 µM (active) | inactive | – | inactive | – | inactive | inactive | – | –
CSC(=O)c1c(C(F)F)nc(C(F)(F)F)c(C(=O)SC)c1CC(C)C | inactive | inactive | 30.5 µM (active) | inactive | inactive | – | inactive | inactive | inactive | inactive
O=Cc1ccccc1 | inactive | inactive | inactive | – | inactive | inactive | inactive | inactive | inactive | inactive
CCNS(=O)(=O)C(F)(F)C(F)(F)C(F)(F)C(F)(F)C(F)(F)C(F)(F)C(F)(F)C(F)(F)F | inactive | inactive | 65.7 µM (active) | – | inactive | – | inactive | inactive | inactive | inactive
COP(=O)(OC)O/C(=C\Cl)c1cc(Cl)c(Cl)cc1Cl | inactive | inactive | 6.86 µM (active) | – | inactive | – | inactive | – | inactive | inactive
CSC1=N[C@@](C)(c2ccccc2)C(=O)N1Nc1ccccc1 | 54.5 µM (active) | inactive | 43.3 µM (active) | – | inactive | – | – | inactive | inactive | inactive
Nc1nc(N)c(N)c(N)n1 | inactive | 7.74 µM (active) | inactive | – | – | inactive | inactive | inactive | inactive | 39.1 µM (active)
CC(=O)[O][Sn]([c]1ccccc1)([c]1ccccc1)[c]1ccccc1 | 8.63 µM (active) | inactive | 0.0486 µM (active) | – | – | 0.273 µM (active) | 1.95 µM (active) | 1.74 µM (active) | 2.69 µM (active) | 4.9 µM (active)
Nc1cc(Cl)ccc1Cl | inactive | inactive | inactive | inactive | inactive | – | inactive | inactive | inactive | inactive
C[N+]1(C)[C@@H]2CC[C@H]1CC(OC(=O)C(CO)c1ccccc1)C2 (stereo partly specified) | inactive | inactive | inactive | – | inactive | – | inactive | inactive | – | –
O=[N+]([O-])C(Br)Br | inactive | inactive | – | inactive | inactive | inactive | inactive | inactive | inactive | inactive
Brc1cccc(-c2ccccc2)c1 | inactive | inactive | inactive | inactive | inactive | – | inactive | inactive | inactive | inactive
CCC1COC(Cn2cncn2)(c2ccc(Cl)cc2Cl)O1 (stereo unspecified) | inactive | inactive | 27.3 µM (active) | – | inactive | – | inactive | inactive | inactive | inactive
COC(=O)C(C)N(C(=O)c1ccco1)c1c(C)cccc1C (stereo unspecified) | inactive | inactive | – | inactive | inactive | inactive | inactive | inactive | – | –
CCC(C)Br (stereo unspecified) | inactive | inactive | – | inactive | inactive | inactive | inactive | inactive | inactive | inactive
Clc1ccc(C(c2ccc(Cl)cc2)C(Cl)Cl)cc1 | inactive | inactive | 7.82 µM (active) | – | inactive | – | inactive | – | – | –
Oc1ccc(Cl)c(Cl)c1 | inactive | inactive | 26.9 µM (active) | inactive | inactive | – | inactive | inactive | inactive | inactive
CN | inactive | inactive | – | inactive | inactive | inactive | inactive | inactive | inactive | inactive
O=[N+]([O-])c1cccc2cccc([N+](=O)[O-])c12 | inactive | inactive | 27.4 µM (active) | – | inactive | – | inactive | – | inactive | inactive
CCOP(=O)(Sc1ccccc1)Sc1ccccc1 | inactive | inactive | – | inactive | inactive | inactive | inactive | inactive | – | –
Clc1cc(Cl)c(-c2cc(Cl)c(Cl)cc2Cl)cc1Cl | inactive | inactive | – | inactive | inactive | inactive | inactive | inactive | inactive | inactive
CN/C(=N\[N+](=O)[O-])NCc1cnc(Cl)s1 | inactive | inactive | inactive | – | inactive | inactive | inactive | – | – | –
COCCC#N | inactive | inactive | – | inactive | inactive | inactive | inactive | inactive | – | –
N#Cc1ccc(N(CC(N)=O)CC(F)(F)F)cc1C(F)(F)F | inactive | inactive | – | inactive | inactive | inactive | inactive | inactive | inactive | inactive
CC1CCCC1 | inactive | 53.6 µM (active) | – | – | – | inactive | inactive | inactive | inactive | inactive
